Measurements from PubChem BioAssay (NCATS).
Records with an inconclusive call do not appear. Calls of active or inactive are those of the source. The call rests on the fitted dose curve; in most records, active means well fitted inhibition curve with a large enough effect; inconclusive means small, poorly fitted or top-dose-only effect; inactive means flat fitted curve, though single readings scatter.

Experiment: P-glycoprotein substrates identified in KB-8-5-11 adenocarcinoma cell line, qHTS therapeutic library screen (AID 1346987); further: nearly all actives have a fitted effect of over 65% in size
Settings: KB-8-5-11 (P-gp overexpressing) viability, CellTiter-Glo, 72 h; series mostly up to 44.5 µM; activity change, negative = cytotoxicity: at the top concentration
How it was run: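 Luminescence from CellTiter-Glo, read 5 min after addition, quantified survival of KB-8-5-11 (P-gp-overexpressing) cells exposed to compounds for 72 h. AC50 was derived from concentration-response curves.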
On the % scale 0 is the no-effect control and ±100 the full control effect; potency means the concentration at half of the fitted maximal effect.

Compound	Potency	activity change, negative = cytotoxicity	outcome
O=C(NNc1nc2cc(F)ccc2n2cccc12)c1cnccn1	2.31 µM (active)		
C/C(=C(\CCOC(=O)c1ccccc1)SS/C(CCOC(=O)c1ccccc1)=C(/C)N(C=O)Cc1cnc(C)nc1N)N(C=O)Cc1cnc(C)nc1N		-1.98% (inactive)	
Fc1ccc(-c2cncc(CN3CCN(c4cccc5c4OCCO5)CC3)c2)cc1		-26.7% (inactive)	
CCNc1nc(Nc2cc(F)c(C(=O)N3CCOCC3)cc2OC)ncc1C(F)(F)F	9.2 µM (active)		
CCN(CC)CCCS(=O)(=O)N[C@H](CCc1ccccc1)c1nc(Cc2ccc(Br)cc2)no1	23.1 µM (active)		
Cc1cc(-c2ncc(-c3cccnc3)cc2/C=C/c2ccccc2)cnc1-c1cccnc1	10.3 µM (active)		
O=C1O[C@H]2[C@H](O)[C@@H]1OC(O)[C@H]2O (some centres undefined)		-16.3% (inactive)	
COc1cc(CCO)ccc1O[C@@H]1O[C@H](CO)[C@@H](O)[C@H](O)[C@H]1O		-3.09% (inactive)	
COc1ccc(C2(N(C)C(=O)c3ccc(NC(=O)c4ccco4)cc3)CCOCC2)cc1		-18.8% (inactive)	
COc1ccc2cc(-c3cc(-c4cc(Cl)cc(Cl)c4)nn3C(C)c3ccc(C(=O)NCCC(=O)O)cc3)ccc2c1 (centres undefined)		-11.7% (inactive)	
C=C(C(=O)O)[C@@H]1CC=C(CCC(C)=O)[C@@H](C)CC1		-0.516% (inactive)	
Cc1cc(N2CCN(C(=O)Oc3ccc(-c4ccccc4)cn3)CC2)c2ccccc2n1	14.6 µM (active)		
Clc1ncoc1-c1c[nH]c2ccccc12		-2.16% (inactive)	
COC(=O)C(Cc1ccc(OCCn2c(=O)sc3cc(C(=O)c4ccccc4)ccc32)cc1)C(=O)OC			inactive
O=S1(=O)CCN(Cc2cc(NCC3CCOCC3)c3[nH]c(-c4ccccc4)cc3c2)CC1		-14.6% (inactive)	
CS/C=C/C(=O)O[C@@H]1CCC2=CC(=O)C(=C(C)C)C[C@]2(C)[C@H]1C		-25.4% (inactive)	
C[C@]12CC[C@@H]3c4ccc(OS(=O)(=O)O)cc4CC[C@H]3[C@@H]1CCC2=O		-5.84% (inactive)	
CN(C)C(=O)NC1(c2ccccc2)CCN(CCC[C@]2(c3ccc(Cl)c(Cl)c3)CCCN(C(=O)c3ccccc3)C2)CC1	18.4 µM (active)		
CO[C@@H]1[C@H](O)CCC2(CO2)[C@H]1[C@@]1(C)O[C@@H]1CC=C(C)C (some centres undefined)		-13.1% (inactive)	
CC(=O)O[C@H]1[C@@]2(O)C[C@H](C)[C@H](OC(=O)c3ccccc3)[C@@H]2[C@@H](OC(=O)CO)[C@]2(OC(C)=O)C[C@H]3C(=O)C(C)(C)C[C@@H]3[C@@]1(C)[C@H]2OC(C)=O		-7.07% [at 17.3 µM] (inactive)	

Compound	Potency	activity change, negative = cytotoxicity	outcome
CN(C(=O)CO)c1c(I)c(C(=O)NCC(O)CO)c(I)c(C(=O)NCC(O)CO)c1I (centres undefined)		-17.8% (inactive)	
CC(C)n1c(=O)c(C(=O)NC2CC3CCC(C2)N3C[C@@H](O)CN(C)S(C)(=O)=O)cc2ccccc21 (some centres undefined)		-11.6% (inactive)	
C/C=C(\C)C(=O)OC1C=C(C)CC(OC(=O)c2ccc(O)cc2)C2C1(C)CCC2(O)C(C)C (centres undefined)		-21.9% [at 17.3 µM] (inactive)	
CC(=O)O[C@H]1C[C@@H]2CC[C@@H]3[C@H](CC[C@@]4(C)[C@H]3C[C@H](N3CC[N+](C)(C)CC3)[C@@H]4OC(C)=O)[C@@]2(C)C[C@@H]1N1CC[N+](C)(C)CC1		9.53% (inactive)	
CC[C@H](C)/C=C(C)/C=C/C1=CC2=CC(=O)[C@]3(C)OC(=O)[C@@H](C(C)=O)[C@@H]3C2=CO1		3.81% (inactive)	
C/C=C1\NC(=O)[C@H]2CSSCC/C=C/[C@H](CC(=O)N[C@H](C(C)C)C(=O)N2)OC(=O)C(C(C)C)NC1=O (some centres undefined)	20.6 µM (active)		
COc1ccccc1-c1ccc(-c2cn(C(=O)N3CCCCC3Cc3ccccc3)nn2)cc1 (centres undefined)		-13.4% (inactive)	
CC(C(=O)O)c1ccc(C2CCCCC2)c2ccccc12 (centres undefined)		9.78% (inactive)	
CC[C@@H](C)Nc1cc(C(=O)NC2CC3CCC(C2)N3c2ccc(C(=O)C3CC3)cn2)c(C)cc1C(N)=O (some centres undefined)	0.13 µM (active)		
O=C(NCC(=O)N1CCCC1)Nc1ccc2cnccc2c1		-6.07% (inactive)	
COc1cc(-c2cn(C3CCc4c(F)cccc4N(CC(F)(F)F)C3=O)nn2)ccc1-n1cnc(C)c1 (centres undefined)		-14% (inactive)	
O=C(Cn1cnnn1)N[C@@H]1C(=O)N2C(C(=O)O)=C(CSc3nncs3)CS[C@H]12	inactive		
CNC(=O)c1ccc2c(c1)CCO[C@H]2CCN1CCN(c2ccc(OC)cc2)CC1		-16.4% (inactive)	
CCCCC(=O)O	inactive		
CN(C)c1ccnc2sc3c(=O)n(N4CCCCCC4)cnc3c12		-16% (inactive)	
Cc1cc(OCCCS(C)(=O)=O)cc(C)c1-c1cccc(COc2ccc3c(c2)OCC3CC(=O)O)c1 (centres undefined)		-14.9% (inactive)	
CCO[C@H]1CN(C2CCC(O)(c3ccc4c(c3)OCO4)CC2)C[C@@H]1NC(=O)CNC(=O)c1cccc(C(F)(F)F)c1 (some centres undefined)		-4% (inactive)	
O=[N+]([O-])c1cn2c(n1)OC[C@@H](OCc1ccc(-c3ccc(OC(F)(F)F)cc3)nc1)C2		-4.02% (inactive)	
C=C1C(=O)O[C@@H]2C=C(COC(C)=O)CC/C=C(\CO)CC[C@@H]12			inactive
